The values below come from the supplement of paper PMC13380429.

Unmarked numbers belong to inactive results.

The test system of this experiment is Vero E6 infected with SARS-CoV-2. The experiment is described as follows: inhibition of SARS-CoV-2 cytopathic effect; higher = more antiviral protection, active = above 15. The settings on record: 48 h. Background: Cytopathic effects are the visible damage that an infection or toxin causes in cultured cells.

Regarding `CC(=O)N(OCc1ccccc1)[C@@H]1c2cc(C#N)ccc2OC(C)(C)[C@H]1O`, the “inhibition of SARS-CoV-2 cytopathic effect” value (from here on “inhibition”) runs as follows: (1 nM) -4.41%; (8.33 nM) -2.98%; (100 nM) -6.3%; (833.33 nM) 2.7%; (10000 nM) 2.53%.

Turning to `CC(C)N(CCCNC(=O)Nc1ccc(C(C)(C)C)cc1)C[C@H]1O[C@@H](n2ccc3c(N)ncnc32)[C@H](O)[C@@H]1O`, the “inhibition” value was 4.48% (1 nM); 2.04% (8.33 nM); 4.36% (100 nM); -0.49% (833.33 nM); 0.43% (10000 nM).

As for `C=C[C@]1(C)C[C@@H](OC(=O)CSC(C)(C)CNC(=O)[C@H](N)C(C)C)[C@]2(C)[C@H](C)CC[C@]3(CCC(=O)[C@H]32)[C@@H](C)[C@@H]1O` [valnemulin], the “inhibition” value reads like this: (1 nM) -0.47%; (8.33 nM) -0.46%; (100 nM) -2.63%; (833.33 nM) -4.5%; (10000 nM) -4.72%.

As to `C[C@@H]1c2ccccc2CN1CC1=NCCN1` (racemic), the “inhibition” value by setting is: (1 nM) -1.04%; (8.33 nM) -0.79%; (100 nM) -0.96%; (833.33 nM) 1.02%; (10000 nM) -0.71%.

Regarding `CCOc1cc(C(=O)Nc2ccc(Cl)c(-c3nc4ccccc4[nH]3)c2)cc(OCC)c1OCC`, the “inhibition” value (1 nM) was 2.95%; the “inhibition” value (8.33 nM) is 2.03%; the “inhibition” value (100 nM) is 0.45%; the “inhibition” value (833.33 nM) is -3.49%; the “inhibition” value (10000 nM) was 4.29%.

As to `CS(=O)(=O)c1ccc(Cn2c3c(c4cc(F)cc(F)c42)CCCC3CC(=O)O)cc1` (stereo not given), the “inhibition” value is 0.13% (1 nM); -0.29% (8.33 nM); -0.12% (100 nM); 1.36% (833.33 nM); -1.55% (10000 nM).

Take `CC(C)=CCC[C@]1(C)C=Cc2c(O)c3c(c(CC=C(C)C)c2O1)O[C@]12C(=C[C@@H]4C[C@H]1C(C)(C)O[C@@]2(C/C=C(/C)C(=O)O)C4=O)C3=O` [gambogic-acid]: the “inhibition” value by setting is: (1 nM) 2.13%; (8.33 nM) -0.37%; (100 nM) 0.38%; (833.33 nM) 4.87%; (10000 nM) -14.3%.

As to `O=c1c(O)c(-c2ccc(O)c(O)c2)oc2cc(O)ccc12` [fisetin], the “inhibition” value was 0.55% (1 nM); -1.12% (8.33 nM); 0.7% (100 nM); -0.95% (833.33 nM); -1.68% (10000 nM).

Regarding `Cc1cc(C)c(Nc2ccnc(Nc3ccc(C#N)cc3)n2)c(C)c1` [dapivirine], the “inhibition” value (1 nM) was -0.02%; the “inhibition” value (8.33 nM) is -0.53%; the “inhibition” value (100 nM) is 0.06%; the “inhibition” value (833.33 nM) is 2.16%; the “inhibition” value (10000 nM) was -8.23%.

For `O=C(O)CCCCCCCC(=O)O` [azelaic-acid], the “inhibition” value by setting is: (1 nM) 24.2% (active); (8.33 nM) 0.49%; (100 nM) -0.06%; (833.33 nM) 0.7%; (10000 nM) -3.28%.

With `Cc1oc2nc3c(c(NC(=O)CN4CCCC4=O)c2c1C)CCCC3`, the “inhibition” value (1 nM) is 0.92%; the “inhibition” value (8.33 nM) was -2.29%; the “inhibition” value (100 nM) is -0.3%; the “inhibition” value (833.33 nM) is -0.97%; the “inhibition” value (10000 nM) is 0.5%.

Take `Cc1cc(C#N)cc(C)c1Oc1nc(Nc2ccc(C#N)cc2)nc(N)c1Br` [etravirine]: the “inhibition” value was -0.95% (1 nM); -0.81% (8.33 nM); -2.15% (100 nM); -5.24% (833.33 nM); -2.04% (10000 nM).

Turning to `CC(NC(=O)c1ccccc1/N=C/c1c(O)ccc2ccccc12)c1ccccc1` (stereo not given) [sirtinol], the “inhibition” value was 3.41% (1 nM); -0.75% (8.33 nM); -3.54% (100 nM); -2.85% (833.33 nM); 0.96% (10000 nM).

As to `C=CCN1C[C@H](C)N([C@H](c2ccc(C(=O)N(CC)CC)cc2)c2cccc(O)c2)C[C@H]1C`, the “inhibition” value (1 nM) is 0.51%; the “inhibition” value (8.33 nM) was 2.94%; the “inhibition” value (100 nM) is -0.07%; the “inhibition” value (833.33 nM) was -0.38%; the “inhibition” value (10000 nM) was -1.22%.

Turning to `O=C(CCCCCN1C(=O)c2cccc3cccc(c23)C1=O)NO` [scriptaid], the “inhibition” value is 4.82% (1 nM); 3.4% (8.33 nM); -3.14% (100 nM); -13.6% (833.33 nM); -24.8% (10000 nM).

For the compound `CCCNC(C)(C)COC(=O)c1ccccc1` [meprylcaine], the “inhibition” value was 2.21% (1 nM); -2.34% (8.33 nM); -2.33% (100 nM); -1.75% (833.33 nM); -5.76% (10000 nM).

`CC(=O)N(O)C/C=C/c1cccc(Oc2ccccc2)c1`: the “inhibition” value is 2.1% (1 nM); 2.16% (8.33 nM); 1.66% (100 nM); -0.73% (833.33 nM); -2.02% (10000 nM).
